Compound activity from PubChem.
MARV entry inh = qHTS for inhibitors of binding or entry into cells for Marburg Virus. Marburg virus pseudotyped entry inhibition, cell reporter. actives 1.8% (n = 300,000). AID 540276, 2011. Potency, µM (titrated, usually from 37.8 µM), for the others: top-dose activity change, negative = inhibition, most hits filed as inhibitors; calls by dose curve; tested in HEK293 cells; note: potency is the fitted concentration of half-maximal effect; % is set by controls: 0 for no effect and ±100 for the full control effect
SARS PLP yeast = qHTS of Yeast-based Assay for SARS-CoV PLP. S. cerevisiae expressing SARS-CoV PLpro, growth rescue. Potency, µM (series often up to 32.9 µM), inactives show top-dose activity, positive = growth rescue, usual class: activators. actives 0.19% (n = 330,000); calls by dose curve; note: potency is the fitted concentration of half-maximal effect; 0% is about no effect; nearly all actives have a fitted effect of over 55% in size
HCV inh = qHTS Assay for Inhibitors of Hepatitis C Virus (HCV) | Huh7.5.1 HCVcc-Cre infection, luciferase reporter, 44 h | Potency, µM (doses to about 41.8 µM), inactives show at the top dose activity change, negative = inhibition, actives largely listed as inhibitors | actives 3.4% (n = 340,000) | AID 651820, 2012; active = well fitted inhibition curve with a large enough effect; inconclusive = small, poorly fitted or top-dose-only effect, or another doubt; inactive = no such curve, though single readings can be large or run the other way; note: potency is the fitted concentration of half-maximal effect; % is set by controls: 0 for no effect and ±100 for the full control effect
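Cells seeded at 1,000/well and cultured 4 h, then compounds added followed by HCVcc-Cre virus (~0.5 moi). After 44 h further culture, luciferase substrate was added, plates held 15 min at room temperature, and luminescence read for 15 sec.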
HCMV antiviral = qHTS Assay for inhibitors of the human cytomegalovirus (HCMV); HFF cells, HCMV-luciferase reporter, 72 h; hits give low values; activity change, negative = inhibition, % at 57.5 µM; actives 4.5% (n = 410,000); in the data active = activity change below about -60%; inconclusive = no clear call, values can overlap the other calls; inactive = above about -39%; note: % is set by controls: 0 for no effect and ±100 for the full control effect
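Inhibition of viral replication was scored as loss of reporter luminescence in HFFs infected with HCMV-luciferase (MOI 1 PFU/cell) for 72 h; compounds tested at 2 doses, normalized to buffer and Salinomycin controls.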
LASV entry inh = qHTS for Inhibitors of binding or entry into cells for Lassa Virus; Lassa virus pseudotype entry inhibition, cell reporter; Potency, µM (doses to about 37.9 µM), inactives show top-dose activity change, negative = inhibition, most hits filed as inhibitors; actives 1.2% (n = 300,000); AID 540256, 2011; calls by dose curve; tested in HEK293 cells; note: potency is the fitted concentration of half-maximal effect; % is set by controls: 0 for no effect and ±100 for the full control effect; nearly all actives have a fitted effect of over 50% in size
FMDV antiviral = High Throughput Screening for Foot and Mouth Disease Virus Antivirals | actives 1.2% (n = 410,000) | Potency, µM (doses to about 57.9 µM), inactives show top-dose activity change, negative = inhibition, hits mostly inhibitors | FMDV antiviral cell-based qHTS; calls by dose curve; tested in HEK293T cells; note: read-out not given here; potency is the fitted concentration of half-maximal effect; % is set by controls: 0 for no effect and ±100 for the full control effect; nearly all actives have a fitted effect of over 45% in size
An asterisk follows results filed as active; ? = inconclusive; nt = no result given; + = active, no number; [ ] = remark or other dose. Rows were chosen to be rich in hits. Some 8% of all compounds tested hit in one or more screens of this group.

SMILES | MARV entry inh | SARS PLP yeast | HCV inh | HCMV antiviral | LASV entry inh | FMDV antiviral
CCC(C)NC(=O)c1c(F)c(F)c(F)c(F)c1F (centres undefined) | 19% | 8% | 13% | -68* | 0% | -16%
COCCn1c(-c2ccc(Br)cc2)csc1=Nc1cccnc1 | ? | -2% | ? | -37 | nt | 32µM*
Cc1n[nH]c(=O)c2c(NC(=O)CSc3nn(-c4ccccc4)c(=S)s3)oc(C)c12 | -7% | -2% | 19% | -98* | -3% | -5%
O=C(NCc1ccccc1)N[C@H]1CC[C@@]23CCCN2C(=O)CCC[C@H]3C1Cc1ccccc1 (some centres undefined) | nt | nt | nt | 1 | nt | nt
O=S(=O)(c1ccccc1)N1CCC(c2noc3ccccc23)CC1 | nt | nt | nt | -13 | nt | nt
CC(=O)Oc1ccccc1[C@@H]1OCCN1C(C)=O | 2% | nt | nt | nt | nt | nt
Fc1cccc(-c2nnn3c2nc(NC2CCCCC2)c2ccccc23)c1 | ? | nt | nt | 53 | 24%[46.1 µM] | -16%
CCCc1cc(=O)oc2c3c(c4c(c12)OC(C)(C)C=C4)OC(C)C(C)C3O (centres undefined) | nt | -4% | 10µM* | -77* | nt | -1%
CC(C)(C)c1ccc(C(=O)Nc2ccc(CC(=O)O)cc2)o1 | ? | 10% | -4% | -74* | 2.3µM* | 0.79µM*
Cc1cccn2cc(-c3cccc(NS(=O)(=O)c4ccc(Cl)c(Cl)c4)c3)nc12 | 16%[46.1 µM] | nt | nt | -91* | -6%[46.1 µM] | 35%
Cc1ccc2c(c1)N(CC(=O)NC1CCC(C)CC1)C(=O)CO2 (centres undefined) | 1% | 4% | 8% | 17 | 8% | 27%
O=C(COc1cccc2ccccc12)N/N=C/c1ccc(Sc2nc3ccccc3s2)o1 | -30% | -1% | ? | 66 | -28% | -9%
CC1CN(S(=O)(=O)c2csc(C(=O)Nc3ccccc3)c2)CC(C)O1 (centres undefined) | ? | 0% | nt | -60* | ? | -28%
COC(=O)CSc1nc(N2CCOCC2)c2c(c1C#N)CC(C)(C)OC2 | ? | 0% | -3% | 70 | 20%[46.1 µM] | -11%
O=C(CSc1nc2ccc(Nc3nc(N4CCOCC4)nc(N4CCOCC4)n3)cc2s1)Nc1ccccc1 | nt | nt | nt | 0 | nt | nt
Cc1c(C(=O)Nc2c3c(nn2C(C)(C)C)CS(=O)(=O)C3)cccc1[N+](=O)[O-] | nt | ? | 6% | -29 | nt | -26%
COc1cccc(-n2c(/C=C/c3ccccn3)nc3ccccc3c2=O)c1 | ? | 4% | 13% | ? | ? | -29%
CCc1ccccc1NC(=O)CSc1nnc(COc2ccccc2Cl)o1 | 5%[46.1 µM] | nt | nt | -10 | 15%[46.1 µM] | -11%
O=c1cc(Cl)nc2ccccn12 | -2%[46.1 µM] | nt | 7% | -22 | 8%[46.1 µM] | -6%
CCN(CC)CCNC(=O)c1ccc(N2CCCCC2)c(NS(=O)(=O)c2ccc(C)cc2)c1 | ? | 1% | 11µM* | ? | -26% | 0%
COC(=O)C1=C2CCO[C@@H]2[C@H]2[C@@H](C)[C@H](OC)c3ccccc3[C@H]12 | 0%[14.2 µM] | nt | nt | nt | ? | nt
COc1cc(/C=C2\CCC/C(=C\c3ccc(O)c(OC)c3)C2=O)ccc1O | ? | -11% | 13µM* | -101* | ? | ?
O=C(NC(=S)Nc1ccccn1)c1ccc(-c2ccccc2)cc1 | ? | 5% | ? | -20 | -24%[46.1 µM] | 8%
Cc1cccc(C(=O)N[C@H](C(=O)Nc2nc(C)cs2)C(C)C)c1 | 10% | 8% | -4% | 47 | 2% | -10%
Cc1ccc(-c2onc(C)c2C)cc1S(=O)(=O)NC1CCC(C)CC1 (centres undefined) | nt | nt | nt | -67* | 20%[46.1 µM] | 19%
SMILES | MARV entry inh | SARS PLP yeast | HCV inh | HCMV antiviral | LASV entry inh | FMDV antiviral
Cc1cc(C)nc(/N=c2/ssnc2Cl)c1 | -21% | -18% | -8% | -29 | 6% | 28µM*
COc1ccc(-c2csc(NC(=O)CSCC(=O)Nc3cc(C)on3)n2)cc1OC | ? | -2% | ? | -17 | ? | -29%
CCOC(=O)c1cnc2c(OC)cccc2c1Nc1cccc(O)c1 | -9%[46.1 µM] | nt | nt | ? | -22%[46.1 µM] | 25µM*
COc1ccccc1CNc1nc(NCc2ccc3occc3c2)c2sccc2n1 | nt | nt | nt | ? | nt | 25µM*
N/C(=N\OC(=O)c1ccc(Cl)cc1)c1ccccn1 | ? | -20% | ? | 53 | ? | -79%
O=C(C[n+]1ccccc1)N/N=C/c1cccs1 | ? | 5% | 9% | 40 | 2%[46.1 µM] | 3%
CS(=O)(=O)c1ccc(Nc2cc3c(cn2)ncn3Cc2ccco2)cc1 | nt | nt | nt | -18 | nt | nt
CCC1=Nc2cc(C(=O)NC3CCCC3)ccc2Sc2ccc(Cl)cc21 | ? | nt | nt | -71* | ? | -23%
CCc1ccc(C(=O)N/N=C/c2ccncc2)s1 | nt | -1% | 13µM* | 38 | nt | 56%
Cc1ccc(C(NC(=O)N2CCOCC2)C(Cl)Cl)cc1F (centres undefined) | 15% | 12% | 14% | -14 | -2% | -11%
CCc1ccc(OCC(=O)Nc2ncn[nH]2)c(Br)c1 | ? | nt | nt | 68 | -21%[46.1 µM] | -16%
O=[N+]([O-])c1ccc(-n2nnnc2-c2ccccc2)cc1 | nt | -4% | 3% | -20 | nt | -4%
CCOC(=O)N1CCC(NC(=O)c2ccc3c(c2)N(Cc2ccccc2)C(=O)c2ccccc2S3=O)CC1 (centres undefined) | -1%[46.1 µM] | nt | nt | 17 | 15%[46.1 µM] | 2%
CC(=O)Nc1ccc(NS(=O)(=O)c2ccc(-c3cnc(C4CC4)o3)cc2)cc1 | ? | 7% | ? | 0 | ? | 3%
Cc1cccc(C)c1NC(=O)CN1CCN(CCCC(c2ccc(F)cc2)c2ccc(F)cc2)CC1 | nt | nt | 2µM* | 6 | nt | 0%
Cc1ccccc1COC(=O)c1cc([N+](=O)[O-])ccc1N1CCOCC1 | nt | -9% | 13µM* | 23 | nt | -6%
NS(=O)(=O)c1ccc(NC(=O)c2ccc(S(=O)(=O)N3CCCCCC3)cc2)cc1 | -1% | 3% | -1% | -64* | -6% | -11%
CN(C)C(=O)N1CCN(S(=O)(=O)c2ccc3ccccc3c2)CC1 | 0%[46.1 µM] | 1% | ? | 12 | ? | -14%
O=C(CN1CCCC(O)C1)N1c2ccccc2Sc2ccc(C(F)(F)F)cc21 (centres undefined) | -2% | 3% | 0% | 20 | -21% | ?
Cc1c(Cl)cccc1NS(=O)(=O)c1ccc(-c2cnc(C3CC3)o2)cc1 | nt | nt | nt | -80* | ? | -17%
